Sampled rows, rich in hits. Any-hit rate of the full collection: about 4.7%.
proKLK7 act: activates the human kallikrein-7 zymogen. AID 652039. P49862. activation, % at 7 µM. purified proKLK7, EDANS-DABCYL substrate fluorescence; 100% is mature enzyme control, 0% vehicle. actives 0.9% (n = 370,000);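 active = activation above the mean of all tested compounds plus 3 SD, computed per campaign excluding outliers beyond control limits, cut at about 13% in these data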
Target sequence (P49862 whole entry, looked up): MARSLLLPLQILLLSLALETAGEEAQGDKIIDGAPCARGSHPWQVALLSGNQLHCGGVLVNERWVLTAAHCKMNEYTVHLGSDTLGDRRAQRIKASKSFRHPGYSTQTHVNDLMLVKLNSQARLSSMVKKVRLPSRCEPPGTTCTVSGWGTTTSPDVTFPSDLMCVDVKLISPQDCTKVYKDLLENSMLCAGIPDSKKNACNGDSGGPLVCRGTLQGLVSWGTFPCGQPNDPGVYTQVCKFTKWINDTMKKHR
ADAM10 inh: inhibitors of human ADAM10 | inhibition, % at 7 µM | actives 0.62% (n = 370,000) | recombinant ADAM10, EDANS/DABCYL FRET peptide cleavage, 3 h;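 active = inhibition above a per-campaign cutoff equal to the mean of compounds falling between control-based bounds plus 3 SD, cut at about 20% in these data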
rCAG RNA binder: binds r(CAG) RNA repeats; actives 1.3% (n = 370,000); inhibition, % at 3 µM; AID 651821; r(CAG) RNA repeat, TO-PRO-1 dye displacement fluorescence;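 active = inhibition above the plate cutoff, the mean of all test compounds on that plate plus 3 SD, cut at about 35% in these data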;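 note: higher means more dye released from RNA so lower well fluorescence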
ADAM17 inh: inhibits human ADAM17; AID 720648; actives 0.83% (n = 370,000); inhibition, % at 6.95 µM; recombinant ADAM17, EDANS/DABCYL FRET peptide cleavage; P78536;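 active = inhibition above the mean of compounds lying between control limits plus 3 SD, set per campaign, cut at about 8.5% in these data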
DSG3 Ab inh: inhibitors of pemphigus antibody binding to human desmoglein-3. DSG3-coupled beads, scFv-anti-DSG3-GFP binding, flow cytometry; stronger effect = lower value. actives 0.48% (n = 310,000). P32926. AID 588358. binding (percent of control), % at 10 µM;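 active = binding more than 3 SD below its plate's average and above zero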;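 note: hits lower antibody fragment binding to DSG3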
MPTP block: inhibitors of mitochondrial permeability transition pore | actives 1.4% (n = 360,000) | isolated mouse mitochondria, Ca2+ swelling absorbance, 30 min | AID 602449 | inhibition, % at 10 µM;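 active = inhibition of 50% or more, scaled per plate between neutral and stimulator controls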
Of the large screens only hits and unclear results are named; the others gave an inactive call.

O=C(NCC1CCCO1)c1ccc2c(c1)C(=O)N(c1cccc([N+](=O)[O-])c1)C2=O (stereo not drawn)	DSG3 Ab inh 41
Cc1ccc(N=C2SC(C(=O)Nc3ccc(OC(F)(F)F)cc3)C(N)=C2C(=O)Nc2c(C)cc(C)cc2C)cc1 (stereo not drawn)	ADAM10 inh 27, ADAM17 inh 14
Cc1cc(=O)oc2c(CN(CC(C)C)CC(C)C)c(O)ccc12	proKLK7 act 35 (no result: DSG3 Ab inh, MPTP block)
S=C(NCc1ccncc1)Nc1ccccc1	none
Cc1cc(-c2csc(NC(=O)c3ccc(=O)[nH]c3)n2)c(C)n1Cc1ccco1	DSG3 Ab inh 82.0
O=C(NCCCCc1ccccc1)Nc1ccc(F)cc1F	DSG3 Ab inh 92
CC(=O)c1cc2c(O)c(O)ccc2o1	none
COc1ccc(Cl)cc1N1C(=O)CN(Cc2cc(OC)c(OC)c(OC)c2)C1=S	none
CCS(=O)(=O)C1=NN2C(=N)/C(=C\c3ccc(OC(=O)c4ccco4)cc3)C(=O)N=C2S1	none
CCCCn1c(-c2ccc(Br)cc2F)nc2c1c(=O)[nH]c(=O)n2CC(C)C	DSG3 Ab inh 56
COC(=O)c1cc2c(c3c4ccccc4n(S(=O)(=O)c4ccc(C)cc4)c13)C(=O)N(C)C2	none (no result: DSG3 Ab inh, MPTP block)
CCOc1cc2c(cc1OC)C(NC(=O)c1ccco1)CC2=O (stereo not drawn)	none
O=S(=O)(NCc1ccccc1)c1ccc(S(=O)(=O)N(Cc2cccs2)CC2CCCO2)cc1 (stereo not drawn)	DSG3 Ab inh 90
Cc1nnsc1C(=O)Nc1ccc(Cl)cc1	none
CC12CCC3c4ccc(O)cc4CCC3C1CC(O)C2O (stereo not drawn)	DSG3 Ab inh 46
COc1ccc(/C=N/Nc2ncc(Br)cn2)c(OC)c1	DSG3 Ab inh 66
NC(=O)C1CCN(c2nc(-c3ccc(Br)cc3)cs2)CC1	DSG3 Ab inh 58
CCc1ccc(NC(=S)NCc2ccccc2)cc1	none (no result: DSG3 Ab inh)
Cn1c(=O)c2c(nc(CN3CCN(C(c4ccccc4)c4ccccc4)CC3)n2CCCO)n(C)c1=O	none
COCc1cc(N2CCNC[C@@H]2C)ccc1N1CCN(Cc2ccccc2)[C@@H](C)C1	none (no result: DSG3 Ab inh, MPTP block)
Cc1ccc(S(=O)(=O)N2CCN(c3ncnc4scc(-c5ccccc5)c34)CC2)cc1	none
CCc1nc(N)c(C#N)c(-c2ccc(F)cc2)c1C	none
N#Cc1ccc(Cn2ccc3ccc(-c4ccc5ccn(C(=O)C6CCC6)c5c4)cc32)cc1	none (no result: DSG3 Ab inh, MPTP block)
COc1ccc([C@H]2CC(=O)C=C(c3ccc(Cl)c(Cl)c3)C2)cc1	none
COc1cc(C(=O)Nc2ccc(Oc3ncnc4sc(-c5ccccc5)cc34)cc2)cc(OC)c1OC	DSG3 Ab inh -10
Cc1cn([C@H]2C[C@H](O)[C@@H](CNCC3=Cc4cc(O)ccc4OC3)O2)c(=O)[nH]c1=O	none (no result: DSG3 Ab inh)
O=C(Nc1nc(-c2ccccc2)c(-c2ccccc2)s1)c1ccc(S(=O)(=O)N2CCCC2)cc1	DSG3 Ab inh 82
O=C(OCC#CCSc1nnc(-c2cccc3ccccc23)o1)c1ccncc1	none (no result: proKLK7 act, rCAG RNA binder, DSG3 Ab inh, MPTP block)
Cn1cc(-c2cccc3nncn23)cn1	none (no result: DSG3 Ab inh)
CC(C)c1ccccc1NS(=O)(=O)N(C)C	DSG3 Ab inh 49
CC(C)(C)NC(=O)C(c1cccc2ccccc12)n1c(=O)c(-c2ccco2)nc2ccccc21 (stereo not drawn)	rCAG RNA binder 44 (no result: DSG3 Ab inh)
COc1ccc(CCNC(=O)c2cc(C3CC3)nc3c2cnn3C(C)C)cc1	none (no result: DSG3 Ab inh)
COCCNC(=S)N(C)[C@H]1C[C@H]2c3[nH]c4cccc(-c5ccccc5)c4c3CCN2C(=O)[C@H]1[C@H](C)O	none (no result: DSG3 Ab inh, MPTP block)
O=C(N/N=C\c1cccc([N+](=O)[O-])c1O)C1COc2ccccc2O1 (stereo not drawn)	DSG3 Ab inh 31
COc1ccc2oc(=O)c(C(=O)Oc3ccc(NC(C)=O)cc3)cc2c1	proKLK7 act 214.9
C=CCNc1ccc2c(c1)OC[C@H](CC(C)C)NS2(=O)=O	none (no result: DSG3 Ab inh, MPTP block)
Cc1ccc(C)c(N2CCN(C(=O)c3ccc4nc(-c5ccco5)c(-c5ccco5)nc4c3)CC2)c1	DSG3 Ab inh 69
CC(=O)Nc1ccc2c(=O)n(-c3ccccc3)sc2c1	DSG3 Ab inh 48

Source: PubChem
